Laboratory results: PubChem BioAssay (NCATS)
Results filed as inconclusive are left out. A number with no mark means an inactive call. The source made the active and inactive calls. Calls come from the whole dose curve; as a rule, active = well fitted inhibition curve with a large enough effect; inconclusive = small, poorly fitted or top-dose-only effect; inactive = flat fitted curve, though single readings scatter. Peptide text beside a SMILES is read from it.

test system: TAB113; test: qHTS profiling for inhibitors of Plasmodium falciparum proliferation (AID 504749); note: nearly all actives have a fitted effect of over 60% in size;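 for activity, negative = inhibition: 0% = DMSO vehicle and full inhibition = artemisinin control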; conditions: P. falciparum in erythrocytes, SYBR Green DNA, 72 h; series mostly up to 12.8 µM; activity, negative = inhibition: at the top concentration
Procedure, shortened: (§1)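 Infected RBCs, 0.3% parasitemia/2.5% Hct final; cpd 72 h, 37 C, 5% CO2; lysis buffer with saponin/triton/SYBR Green I, o/n RT dark; FI 485/535; norm. to artemisinin (0.29 uM) and DMSO.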
Potency is the fitted concentration of half-maximal effect.

Structure (SMILES)	activity, negative = inhibition	Potency
C[C@]12C=CC(=O)C=C1CCC1C2C(O)C[C@]2(C)C1CC[C@]2(O)C(=O)CO (stereo not given in full)	2.54% [at 28.7 µM]	
CC(C)=CCC[C@](C)(O)C1CC=C(C)CC1 (stereo not given in full)	-0.207% [at 28.7 µM]	
CO[C@]12C(COC(N)=O)C3=C(C(=O)C(C)=C(N)C3=O)N1CC1NC12 (stereo not given in full)		891 nM (active)
C[C@]1(c2ccccc2)OC(C(=O)O)=CC1=O	10.4% [at 28.7 µM]	
CC(=O)N[C@H](CC(C)C)C(=O)O	-17.9% [at 28.7 µM]	
COC1C=CO[C@@]2(C)Oc3c(C)c(O)c4c(O)c(c(C=NN5CCN(C)CC5)c(O)c4c3C2=O)NC(=O)/C(C)=C\C=CC(C)C(O)[C@@H](C)C(O)C(C)[C@H](OC(C)=O)C1C (stereo not given in full)		316 nM (active)
CC1CCC(C(C)C)C(=O)C1 (stereo not given)	10.8% [at 28.7 µM]	
CNC1CC(N)[C@H](O)[C@@H](O[C@@H]2OC(CO)C3OC4(OC(C(N)CO)C(O)C(O)C4O)O[C@@H]3[C@H]2O)C1O (stereo not given in full)	-3.36% [at 28.7 µM]	
CCCC(=O)O[C@]1(C(=O)CO)CCC2[C@@H]3CCC4=CC(=O)CC[C@]4(C)C3C(O)C[C@]21C (stereo not given in full)	14.3% [at 28.7 µM]	
CC(=O)[C@]1(O)CCC2C3C=C(Cl)C4=CC(=O)C5CC5[C@@]4(C)C3CC[C@]21C (stereo not given in full)	6.55% [at 28.7 µM]	
CC(=O)N[C@@H]1C(O)OC(CO)C(O)C1O (stereo not given in full)	2.73% [at 28.7 µM]	
C/C1=C2N=C(/C=C3N=C(/C(C)=C4\[N-]C(C)(C5N=C1C(C)(CCC(=O)NCC(C)OP(=O)([O-])O[C@H]1C(O)C(n6cnc7cc(C)c(C)cc76)O[C@@H]1CO)C5CC(N)=O)C(C)(CC(N)=O)C4CCC(N)=O)C(C)(CC(N)=O)C\3CCC(N)=O)C(C)(C)C/2CCC(N)=O.[CH2-]C1OC(n2cnc3c(N)ncnc32)C(O)C1O.[Co] (stereo not given in full)	2.03% [at 28.7 µM]	
O=C1OC(CO)C(O)C(O)C1O (stereo not given)	11.6% [at 28.7 µM]	
CNC1C(OC2C(O[C@@H]3C(O)C(O)[C@@H](N=C(N)N)C(O)C3N=C(N)N)OC(C)[C@@]2(O)CO)OC(CO)C(O)C1O (stereo not given in full)	0.312% [at 28.7 µM]	
COc1cc(C2c3cc4c(cc3C(O[C@@H]3OC5COC(c6cccs6)OC5C(O)C3O)C3COC(=O)C23)OCO4)cc(OC)c1O (stereo not given in full)		2240 nM (active)
Nc1nc2ncc(CNc3ccc(C(=O)NC(CCC(=O)O)C(=O)O)cc3)nc2c(=O)[nH]1 (stereo not given)	7.09% [at 28.7 µM]	

test system: TAB165; test: as above; conditions: P. falciparum in erythrocytes, SYBR Green DNA, 72 h; series mostly up to 12.8 µM; activity, negative = inhibition: at the top concentration
Procedure, shortened: as §1

Structure (SMILES)	activity, negative = inhibition	Potency
CN(C)CCCOC1C(C(O)CO)OC2OC(C)(C)O[C@@H]21 (stereo not given in full)	12.2% [at 28.7 µM]	
CCC(C)C(=O)OC1CCC=C2C=CC(C)C(CCC3CC(O)CC(=O)O3)[C@@H]21 (stereo not given in full)	8.3% [at 28.7 µM]	
CC(=O)OC1CCC2C3CCc4cc(O)ccc4C3CCC12C (stereo not given)	-0.636% [at 28.7 µM]	
CC[C@@]12CCCN3CCc4c(n(c5ccccc45)[C@](O)(C(=O)OC)C1)C32 (stereo not given in full)	-4.84% [at 28.7 µM]	
NC(C(=O)O)[C@@H]1CC(Cl)=NO1 (stereo not given in full)		1 µM (active)
CN1CC(=O)N=C1N	9.47% [at 28.7 µM]	
OCC1OC([S-])[C@H](O)C(O)C1O.[Au+] (stereo not given in full)	0.788% [at 28.7 µM]	
CC(C)C1CCC(C(=O)NC(Cc2ccccc2)C(=O)O)CC1 (stereo not given)	6.69% [at 28.7 µM]	
CCC(CCC(C)C1CCC2C3CC=C4CC(O)CC[C@@]4(C)C3CC[C@@]12C)C(C)C (stereo not given in full)	4.01% [at 28.7 µM]	
C[C@]12CCC(=O)C=C1CCC1C2C(=O)C[C@]2(C)C1CC[C@]2(O)C(=O)CO (stereo not given in full)	-0.742% [at 28.7 µM]	
OCC1O[C@H](OC2C(CO)O[C@@](O)(CO)C2O)C(O)C(O)C1O (stereo not given in full)	20.4% [at 28.7 µM]	
CC1(C)OC2CO[C@]3(COS(N)(=O)=O)OC(C)(C)OC3C2O1 (stereo not given in full)	6.86% [at 28.7 µM]	
CC1(C)OC2CC(=O)OC[C@@]23C1CC(=O)[C@]1(C)C3CC[C@@]2(C)C(c3ccoc3)OC(=O)C3O[C@@]321 (stereo not given in full)	-2.33% [at 28.7 µM]	
CCOC(=O)C1=CC(OC(CC)CC)C(NC(C)=O)C(N)C1 (stereo not given)	-22.9% [at 28.7 µM]	
COC1C=CO[C@@]2(C)Oc3c(C)c(O)c4c(O)c(c5c(nc6cc(C)ccn65)c4c3C2=O)NC(=O)/C(C)=C\C=CC(C)C(O)[C@@H](C)C(O)C(C)[C@@H](OC(C)=O)C1C (stereo not given in full)		2.24 µM (active)
COC(=O)C(Cc1ccccc1)NC(=O)C(N)CC(=O)O (stereo not drawn) (H-Asp-Phe-OMe; configuration not given here)	12.4% [at 28.7 µM]	
C[C@]12C=CC(=O)C=C1CCC1C2C(O)C[C@]2(C)C1CC[C@]2(O)C(=O)CO (stereo not given in full)	8.76% [at 28.7 µM]	

Structure (SMILES)	activity, negative = inhibition	Potency
CC1(C)S[C@H]2C(NC(=O)[C@@H](N)c3ccc(O)cc3)C(=O)N2[C@@H]1C(=O)O (stereo not given in full)	-0.958% [at 28.7 µM]	
CC(C)=CCC[C@](C)(O)C1CC=C(C)CC1 (stereo not given in full)	1.32% [at 28.7 µM]	
CO[C@]12C(COC(N)=O)C3=C(C(=O)C(C)=C(N)C3=O)N1CC1NC12 (stereo not given in full)		0.447 µM (active)
C[C@]1(c2ccccc2)OC(C(=O)O)=CC1=O	0.634% [at 28.7 µM]	
CC(=O)N[C@H](CC(C)C)C(=O)O	3.45% [at 28.7 µM]	
COc1ccc2cc(C(C)CO)ccc2c1 (stereo not given)	9.34% [at 28.7 µM]	
COC1C=CO[C@@]2(C)Oc3c(C)c(O)c4c(O)c(c(C=NN5CCN(C)CC5)c(O)c4c3C2=O)NC(=O)/C(C)=C\C=CC(C)C(O)[C@@H](C)C(O)C(C)[C@H](OC(C)=O)C1C (stereo not given in full)		0.141 µM (active)
CC1CCC(C(C)C)C(=O)C1 (stereo not given)	2.6% [at 28.7 µM]	
CNC1CC(N)[C@H](O)[C@@H](O[C@@H]2OC(CO)C3OC4(OC(C(N)CO)C(O)C(O)C4O)O[C@@H]3[C@H]2O)C1O (stereo not given in full)	16.2% [at 28.7 µM]	
CCCC(=O)O[C@]1(C(=O)CO)CCC2[C@@H]3CCC4=CC(=O)CC[C@]4(C)C3C(O)C[C@]21C (stereo not given in full)	9.44% [at 28.7 µM]	
CC(=O)[C@]1(O)CCC2C3C=C(Cl)C4=CC(=O)C5CC5[C@@]4(C)C3CC[C@]21C (stereo not given in full)	5.3% [at 28.7 µM]	
CC(=O)N[C@@H]1C(O)OC(CO)C(O)C1O (stereo not given in full)	2.2% [at 28.7 µM]	
C/C1=C2N=C(/C=C3N=C(/C(C)=C4\[N-]C(C)(C5N=C1C(C)(CCC(=O)NCC(C)OP(=O)([O-])O[C@H]1C(O)C(n6cnc7cc(C)c(C)cc76)O[C@@H]1CO)C5CC(N)=O)C(C)(CC(N)=O)C4CCC(N)=O)C(C)(CC(N)=O)C\3CCC(N)=O)C(C)(C)C/2CCC(N)=O.[CH2-]C1OC(n2cnc3c(N)ncnc32)C(O)C1O.[Co] (stereo not given in full)	3.74% [at 28.7 µM]	
O=C1OC(CO)C(O)C(O)C1O (stereo not given)	3.62% [at 28.7 µM]	
CNC1C(OC2C(O[C@@H]3C(O)C(O)[C@@H](N=C(N)N)C(O)C3N=C(N)N)OC(C)[C@@]2(O)CO)OC(CO)C(O)C1O (stereo not given in full)	11.9% [at 28.7 µM]	
COc1cc(C2c3cc4c(cc3C(O[C@@H]3OC5COC(c6cccs6)OC5C(O)C3O)C3COC(=O)C23)OCO4)cc(OC)c1O (stereo not given in full)		1.41 µM (active)
Nc1nc2ncc(CNc3ccc(C(=O)NC(CCC(=O)O)C(=O)O)cc3)nc2c(=O)[nH]1 (stereo not given)	2.77% [at 28.7 µM]	
